The sample as a whole holds a higher share of hits than the screen did.
LmPK inh: LmPK (Leishmania mexicana) enzyme inhibition; actives 0.37% (n = 290,000); Potency, µM (titrated, usually from 57.5 µM), for inactives: at the top dose activity change, negative = inhibition, most hits filed as inhibitors; purified LmPK, Kinase-Glo ATP luminescence, 1 h; Q27686; note: potency is the fitted concentration of half-maximal effect; % is set by controls: 0 for no effect and ±100 for the full control effect
Target sequence (Q27686 whole entry, looked up): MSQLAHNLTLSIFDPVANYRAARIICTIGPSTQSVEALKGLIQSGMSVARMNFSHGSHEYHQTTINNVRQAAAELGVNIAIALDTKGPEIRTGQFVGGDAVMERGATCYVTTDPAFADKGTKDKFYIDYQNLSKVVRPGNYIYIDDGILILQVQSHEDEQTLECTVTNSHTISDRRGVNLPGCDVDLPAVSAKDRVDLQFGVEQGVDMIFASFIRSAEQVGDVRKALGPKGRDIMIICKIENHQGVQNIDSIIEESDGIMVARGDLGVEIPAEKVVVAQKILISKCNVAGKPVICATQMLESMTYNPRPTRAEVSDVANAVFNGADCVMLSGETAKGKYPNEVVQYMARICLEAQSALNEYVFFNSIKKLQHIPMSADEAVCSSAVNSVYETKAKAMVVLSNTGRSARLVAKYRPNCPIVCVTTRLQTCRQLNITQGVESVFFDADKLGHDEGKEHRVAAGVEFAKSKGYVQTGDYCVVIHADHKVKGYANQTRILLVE
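Screened at intermediate enzyme activity to detect both inhibitors and activators: LmPK at 0.1 nM, with a 0.5 nM enzyme column as activation reference. PEP 0.5 mM, ADP 0.1 mM; ATP detected by luminescence after 1 h.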
RE007 growth inh: less growth of the S. pombe RE007 Vpr strain; actives 0.21% (n = 360,000); AID 651644; S. pombe RE007 Vpr strain, BacTiter-Glo ATP luminescence, 24 h; Potency, µM (series often up to 92.2 µM), for inactives: at the top dose activity change, negative = less growth, actives largely listed as inhibitors; active = well fitted falling curve with a large enough effect; inconclusive = small, poorly fitted or top-dose-only effect; inactive = no such curve, though single readings can be large or run the other way; note: potency is the fitted concentration of half-maximal effect; % is set by controls: 0 for no effect and ±100 for the full control effect; nearly all actives have a fitted effect of over 50% in size
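Fission yeast strain RE007, carrying one chromosomally integrated HIV-1 vpr copy, was seeded at OD 0.01 in PMG+AL medium with 23 nL pinned compound. After 24 h at 30 °C and 99% humidity, viability was read by BacTiter-Glo luminescence.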
Cycloheximide cs: counter-screen hit for Shiga toxin inhibitors, cycloheximide. cell reporter, cycloheximide protein synthesis inhibition counterscreen. max response, %. actives 12% (n = 300,000). AID 2314; in the data active = max response mostly above about 13%, no sharp cut-off; inactive = mostly below about 14%; note: read at 38.3 µM for the half of the compounds with a filed dose; 0% is about no effect
Shiga toxin inh: blocks Shiga toxin action in Vero cells. actives 9.2% (n = 290,000). Vero cells, Shiga toxin protein synthesis inhibition reporter. inhibition, % at 38.7 µM; in the data active = inhibition mostly above about 28%, no sharp cut-off; inactive = mostly below about 43%; note: 0% is about no effect
Tb PYK inh: T. brucei pyruvate kinase inhibition; TbPYK enzyme, Kinase-Glo Plus ATP luminescence, 45 min; actives 0.12% (n = 410,000); AID 624173; Potency, µM (highest dose often 76.8 µM), for the others: top-dose activity, negative = inhibition, usual class: inhibitors; note: potency is the fitted concentration of half-maximal effect; % is set by controls: 0 for no effect and ±100 for the full control effect; nearly all actives have a fitted effect of over 50% in size
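ADP (130 uM final) triggers the TbPYK reaction after compound addition; incubation is 45 min at room temperature. Kinase-Glo Plus is then added and luminescence imaged. Normalized data are fitted to concentration-effect curves.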
Giardia FBPA inh: blocks Giardia fructose-bisphosphate aldolase activity; A8B2U2; purified Giardia FBPA; Potency, µM (top dose mostly 59.6 µM), without a hit: at the highest dose activity, negative = inhibition, actives largely listed as inhibitors; actives 0.71% (n = 290,000); note: potency is the fitted concentration of half-maximal effect; % is set by controls: 0 for no effect and ±100 for the full control effect; nearly all actives have a fitted effect of over 55% in size
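Giardia FBPA (40 nM reagent) was preincubated 10 min at RT with compound (up to 57.5 uM final), then substrate plus GAPDH/TPI/NAD/arsenate coupling system with diaphorase/resazurin was added; resorufin fluorescence (525/598 nm) was read after 20 min.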
* = called active by the depositor; u = inconclusive; x = no result given; + = active, no number; [ ] = another dose, or the depositor's remark. Unless noted, calls come from the whole dose curve; as a rule, active = well fitted curve in the direction sought with a large enough effect; inconclusive = small, poorly fitted or top-dose-only effect, or another doubt; inactive = no such curve, though single readings can be large; an effect the other way counts as inactive or inconclusive.

SMILES	LmPK inh	RE007 growth inh	Cycloheximide cs	Shiga toxin inh	Tb PYK inh	Giardia FBPA inh
CC(=O)c1cccc(N(CC(=O)Nc2ccc(F)cc2F)S(C)(=O)=O)c1	-3%	-14%	30*	51*	-13%	10%
CC(C)Sc1nc(SCC(=O)NCc2ccco2)c2c3c(sc2n1)COC(C)(C)C3	4%	12%	93*	183*	2%	0%
Cc1oc2ccc(O)c(CN3CCN(Cc4ccccc4)CC3)c2c1C(=O)Nc1ccccc1	x	x	x	x	-5%	x
O=C(Nc1ccc(C(=O)N2CCN(c3ccncc3)CC2)cc1)c1ccc(Br)o1	x	u	x	x	3%	x
Cc1nc(-c2ccccc2)sc1C1(C)CC(c2cccc(F)c2)=NO1 (configuration not stated)	x	-31%	x	x	1%	x
COc1cccc(/C=C2/NC(=O)N(CC(=O)Nc3ccc(C)cc3)C2=O)c1OCc1cccc(C(=O)O)c1	10%	2%	-4	20	0%	9%
O=C(CNc1ccc2ccccc2c1)N/N=C/c1ccc([N+](=O)[O-])o1	5%	1%	3	15	-12%	-7%
COCCNC(=O)c1cc(-c2cccs2)on1	0%	0%	34*	101*	3%	1%
COc1cc(C2C(=O)N(C3CCC(C)CC3)CC(=O)N2CCc2ccc(Cl)cc2)ccc1OC(C)C (configuration not stated)	x	x	x	x	3%	x
Cc1ccc(S(=O)(=O)N[C@H]2COC(=O)C/C=C\[C@@H](C)[C@H](NS(=O)(=O)c3ccc(C)cc3)COC(=O)C/C=C\[C@H]2C)cc1	x	x	x	x	x	1%[12.9 µM]
COc1cccc(C(=O)N/N=C/c2cn[nH]c2-c2ccc(OC)cc2OC)c1	2%	3%	17*	13	3%	8%
Fc1ccccc1COc1ccc(C(=S)N2CCCC2)cc1	0%	0%	34*	116*	-5%	9%
Nc1cc(-c2ccc(Br)cc2)nc2cc(-c3ccccc3)nn12	-1%	-10%	24	93*	6%	-3%
O=C(O)Cn1ncc2ccccc2c1=O	-4%	-4%	2	-11	-3%	3%
O=C(/C=C/c1ccc2c(c1)OCO2)N1CCOCC1	-9%	14%	26*	67*	0%	1%
COc1ccccc1OCC(=O)Nc1ccncc1	0%	-20%	10	22	2%	1%
COc1ccc(/C=C2/SC(=S)N(CCCC(=O)Nc3ccc(O)cc3)C2=O)cc1	8%	-4%	51*	94*	-2%	-2%
CC(=O)Nc1ccc2c(c1)nc(CCNC(=O)c1ccco1)n2C	2%	-12%	-3	-3	0%	-10%
CCOC(=O)C1CCCN(C(=O)CSc2ccc(Br)cc2)C1 (configuration not stated)	4%	-6%	42*	65*	u	0%
O=C(CCNS(=O)(=O)c1ccc2c(c1)CCCC(=O)N2)NCc1ccc(Cl)cc1	x	x	x	x	-3%	x
Cc1ccc(S(=O)(=O)C(CNC(=O)COc2ccccc2)c2cccs2)cc1 (configuration not stated)	x	x	x	x	-2%	x
CC1CCN(S(=O)(=O)c2ccc3c(c2)N(CC(=O)O)C(=O)CO3)CC1	x	x	x	x	0%	x
Cc1ccc(C(=O)Nc2ccc3c(c2)OCO3)cc1NC(=O)c1ccco1	3%	16%	27*	74*	0%	-5%
CCNc1ncc2nc(-c3cc(F)cc(F)c3)c(=O)n(Cc3cccs3)c2n1	x	x	x	x	-3%	2%
C/C(=N\Nc1nc2ccccc2[nH]1)c1ccc(C)o1	-12%	-8%	38*	30*	0%	-10%
SMILES	LmPK inh	RE007 growth inh	Cycloheximide cs	Shiga toxin inh	Tb PYK inh	Giardia FBPA inh
NNc1nc2c(-c3cccc(C(F)(F)F)c3)nnn2c2ccccc12	-9%	-4%	15*	53*	-6%	-28%
COc1cc(/C=N/NC(=O)c2ccncc2)ccc1OCCN1CCCCC1	1%	-5%	35*	+	1%	4%
Cc1cc(C)c2nc(-c3ccccn3)cc(C(=O)NCc3ccc(S(N)(=O)=O)cc3)c2c1	-1%	3%	-2	-6	1%	0%
C/C(=N/NC(=O)CNC(=O)c1ccco1)c1ccco1	7%	0%	-3	4	-4%	-7%
Cn1c(N)c(C(=O)COC(=O)c2cc(-c3ccco3)nc3ccccc23)c(=O)n(C)c1=O	0%	-16%	21*	31	0%	-12%
Cn1c(=O)[nH]c(=O)c2c1nc(Br)n2C/C=N/NC(=O)c1ccccc1	0%	-18%	39*	55*	0%	1%
COc1ccccc1-n1cc(-c2ccc(C)cc2)[nH]c1=S	6%	-2%	23*	32*	u	15%
Cc1nnc(NC(=O)CSc2ccccn2)s1	9%	-2%	1	21	10%	-4%
CC(OC(=O)c1ccc2c(=O)n3c(nc2c1)CCC3)C(=O)Nc1ccc(C(N)=O)cc1 (configuration not stated)	x	-12%	x	x	-9%	x
O=C(Nc1cccnc1Cl)c1cc2c(s1)-c1ccccc1OC2	-3%	-2%	26	27*	0%	-2%
Cc1cccc(CS(=O)(=O)c2ncc(Cl)c(C(=O)Nc3nnc(C(C)C)s3)n2)c1	4%	-6%	54*	45*	8%	x
Cc1ccc(NC(=O)c2ccc(NCc3ccc(F)cc3)nc2)cc1	3%	2%	-3	-3	1%	7%
CCc1cccc(C)c1NC(=O)C1C2CCC(O2)C1C(=O)O (configuration not stated)	-10%	12%	-4	-4	-3%	-1%
Cc1cccc(OCCCn2c(CO)nc3ccccc32)c1	0%	0%	44*	122*	1%	-8%
CCC(C)Sc1nnc(NS(=O)(=O)Cc2ccccc2)s1 (configuration not stated)	0%	6%	15*	22	-3%	-11%
Cc1cccc(NC(=O)N2CCN(C(=O)c3nsc4ccccc34)CC2)c1C	x	x	x	x	-1%[15.4 µM]	x
CCN1CCOC(=O)C1CC(=O)Nc1cc(Cl)ccc1C (configuration not stated)	x	x	x	x	-14%	x
O=C1CCCc2[nH]c(-c3ccccc3)nc21	-27%	-14%	37*	59*	-8%	11%
O=C(CSCc1c(Cl)cccc1Cl)Nc1nccs1	3%	31%[3.69 µM]	42	109*	x	6%
CC(C)c1ccc(/C=N\NC(=O)c2ccc(Cn3cccn3)o2)cc1	-1%	16%	54*	71*	-5%	3%
c1csc(CSc2nnc3sc4ccccc4n23)c1	-5%	-13%	32*	106*	1%	-19%
Fc1ccc(/C=N\Nc2cccc(F)c2)cc1	-2%	10%	-2	-9	-4%	1%
CC(=O)Nc1cccc(NC(=O)C2C3C=CC(C3)C2C(=O)O)c1 (configuration not stated)	-2%	-3%	-1	30	4%	11%
O=C(NCc1ccccc1Cl)C1CCCN(c2ncnc3onc(-c4ccc(F)cc4)c23)C1 (configuration not stated)	x	x	x	x	-3%	x
O=C(NCCNC(=O)c1ccccc1)c1ccccc1	0%	-9%	-2	-5	3%	-4%
